# Measured values taken from PubChem BioAssay (NCATS).
# Where “and” joins values, the source holds several entries; their conditions need not be identical. Equal values may be shown once. Results filed as inconclusive are left out. Where a call stands in place of a potency, no number is given. Calls of active or inactive are those of the source. Unless noted, the call rests on the fitted dose curve; in most records, active means well fitted curve in the direction sought with a large enough effect; inconclusive means small, poorly fitted or top-dose-only effect, or another doubt; inactive means no such curve, though single readings can be large; an effect the other way counts as inactive or inconclusive.
# What was measured:
# [1] = qHTS Assay for Lipid Storage Modulators (AID 1519; calls by dose curve); details: Drosophila S3 cells, BODIPY lipid droplet/cell ratio, laser cytometry, cells loaded with oleic acid
# How it was run: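 Cells seeded at 5,000 per well were treated with compounds over a concentration series and loaded with oleic acid (400 uM, as added). Lipid droplet fluorescence (488 nm excitation, 500-530 nm channel) was read by laser-scanning cytometry and normalized to 20 uM Triacsin C.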
# [2] = Counterscreen for APE1 Inhibitors: Fluorescent Dye Displacement Validation Assay (AID 1707)
# How it was run: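 Thiazole Orange displacement from dsDNA: 250 nM ThO with 50 nM TAMRA-labelled abasic-site (tetrahydrofuran) duplex in 50 mM Tris-HCl pH7.5, 50mM NaCl, 2 mM MgCl2, 0.01% Tween-20. Loss of endpoint fluorescence (ex 480 nm, em 540 nm) flags DNA binders.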
# [3] = qHTS for differential inhibitors of proliferation of Plasmodium falciparum line 7G8 (AID 1815);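 further: parasite growth measured after three days of incubation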; further: potency means the concentration at half of the fitted maximal effect
# [4] = qHTS for differential inhibitors of proliferation of Plasmodium falciparum line GB4 (AID 1816); details: Potency: Plasmodium falciparum GB4 proliferation inhibition;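 further: parasite growth measured after 72 h incubation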; further: potency means the concentration at half of the fitted maximal effect
# [5] = qHTS for differential inhibitors of proliferation of Plasmodium falciparum line 3D7 (AID 1876); further: potency means the concentration at half of the fitted maximal effect
# [6] = qHTS for differential inhibitors of proliferation of Plasmodium falciparum line D10 (AID 1877);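 further: parasites grown with compound for 72 h before DNA staining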; further: potency means the concentration at half of the fitted maximal effect
# [7] = qHTS for differential inhibitors of proliferation of Plasmodium falciparum line Dd2 (AID 1882); details: Potency: Plasmodium falciparum Dd2 proliferation inhibition; further: nearly all actives have a fitted effect of over 65% in size; further: potency means the concentration at half of the fitted maximal effect
# How it was run: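 Dd2-infected erythrocytes (0.3% parasitemia, 2.5% hematocrit final) incubated with compound 72 h at 37 C, 5% CO2; lysed with saponin/Triton buffer containing SYBR Green I, incubated overnight in the dark, then read by fluorescence (485/535 nm). Normalized to 0.29 uM artemisinin and DMSO.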
# [8] = qHTS for differential inhibitors of proliferation of Plasmodium falciparum line W2 (AID 1883); details: Potency: Plasmodium falciparum W2 proliferation inhibition;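 further: parasites grown with compound for 72 h before lysis and staining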; further: potency means the concentration at half of the fitted maximal effect
# [9] = qHTS for differential inhibitors of proliferation of Plasmodium falciparum line HB3 (AID 1886); details: Potency: Plasmodium falciparum HB3 proliferation inhibition;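 further: parasites grown with compound for 72 h before SYBR Green readout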; further: potency means the concentration at half of the fitted maximal effect
# [10] = Cell Viability - LYMP2-022 (AID 987); further: nearly all actives have a fitted effect of over 55% in size
# How it was run: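 LYMP2-022 lymphoblastoid cells (2500/well, complete medium) were treated with compounds for 24 hours at 37 C; intracellular ATP was then read by CellTiter-Glo luminescence after 30 min at room temperature. AC50 values were derived from Hill-equation fits.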
# [11] = Cell Viability - LYMP2-024 (AID 988); further: nearly all actives have a fitted effect of over 60% in size
# How it was run: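 Human lymphoblastoid LYMP2-024 cells (2500/well) rested 5 hr, then treated with compound for 24 hr at 37 C in complete medium. Viability was measured as intracellular ATP by CellTiter-Glo luminescence. AC50 values came from Hill-equation fits.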
# [12] = Cell Viability - LYMP2-026 (AID 989); further: nearly all actives have a fitted effect of over 50% in size
# How it was run: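 Human lymphoblastoid LYMP2-026 cells, 2500/well, exposed to compound 24 h at 37 C in complete medium. Viability as intracellular ATP by CellTiter-Glo luminescence; AC50 from Hill fits of qHTS concentration-response.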
# [13] = target: Alpha-galactosidase A (Homo sapiens) (UniProt P06280); experiment: Counterscreen for Glucocerebrosidase Inhibitors: qHTS Assay for Human alpha-Galactosidase at pH 4.5 (AID 992)
# Alpha-galactosidase A (Homo sapiens), sequence (P06280 whole entry, looked up): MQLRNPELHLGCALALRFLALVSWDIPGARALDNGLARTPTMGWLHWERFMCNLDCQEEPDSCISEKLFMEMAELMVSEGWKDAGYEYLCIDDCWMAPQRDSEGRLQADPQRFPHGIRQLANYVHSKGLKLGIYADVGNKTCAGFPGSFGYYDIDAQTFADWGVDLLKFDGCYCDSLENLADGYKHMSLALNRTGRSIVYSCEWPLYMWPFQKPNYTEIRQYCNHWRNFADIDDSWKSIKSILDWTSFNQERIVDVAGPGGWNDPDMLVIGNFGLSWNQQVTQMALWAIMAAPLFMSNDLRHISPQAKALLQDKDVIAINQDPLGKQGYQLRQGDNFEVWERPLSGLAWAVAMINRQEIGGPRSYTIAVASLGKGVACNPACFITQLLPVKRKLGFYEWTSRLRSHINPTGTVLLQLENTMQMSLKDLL
# How it was run: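 Enzyme at 2 nM final was combined with compound (0.7 nM to 77 uM) and 80 uM 4-methylumbelliferyl alpha-D-galactopyranoside in 50 mM citric acid, 0.005% Tween-20, pH 4.5. After 20 min at room temperature, fluorescence was read (Ex 365/Em 440 nm); AC50 came from Hill fits.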
# [14] = Cell Viability - LYMP1-002 - Assay at 24 hr (AID 993)
# How it was run: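 Human lymphoblastoid LYMP1-002 cells (2500/well) treated 24 h at 37 °C; viability as intracellular ATP by CellTiter-Glo luminescence. Tetraoctylammonium bromide as positive control; AC50 from Hill-equation fits of qHTS concentration-response.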
# [15] = Cell Viability - LYMP1-002 - Assay at 40 hr (AID 994); further: nearly all actives have a fitted effect of over 60% in size
# How it was run: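 LYMP1-002 human lymphoblastoid cells (2500/well, complete medium) were treated with compounds for 40 hr at 37 C. Intracellular ATP was measured by CellTiter-Glo luminescence, and AC50 values came from Hill-equation fits of concentration-response data; tetraoctylammonium bromide was the positive control.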
# [16] = target: alpha-glucosidase (Oryza sativa, rice) (UniProt Q653V4); experiment: Counterscreen for Glucocerebrosidase Inhibitors: qHTS Assay for Rice alpha-Glucosidase at pH 5.0 (AID 997)
# How it was run: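 Rice alpha-glucosidase (4 nM final) with 400 uM 4-methylumbelliferyl-alpha-D-glucopyranoside in citrate buffer pH 5.0, 20 min at room temperature, stopped at pH 10; fluorescence 365/440 nm, compounds 0.7 nM–77 uM, AC50 from Hill fits.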
# [17] = target: Endonuclease 4 (Escherichia coli (strain K12)) (UniProt P0A6C1); experiment: Counterscreen for APE1 Inhibitors: qHTS Validation Assay for Inhibitors of Endonuclease IV (AID 1708)
# How it was run: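 E. coli EndoIV at 2 nM final, preincubated 15 min at room temperature with compound, then 50 nM TAMRA/BHQ-2 THF abasic-site duplex added. Buffer: 50 mM Tris-HCl pH 7.5, 50 mM NaCl, 2 mM MgCl2, 1 mM DTT, 0.01% Tween-20. Kinetic fluorescence increase, third minus first read.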
# [18] = target: DNA repair nuclease/redox regulator APEX1 (Homo sapiens) (UniProt P27695); experiment: qHTS Validation Assay for Inhibitors of the Human Apurinic/apyrimidinic Endonuclease 1 (APE1) (AID 1705;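 further: TAMRA fluorescence gain over two minutes as APE1 cuts a quenched THF abasic duplex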)
# DNA repair nuclease/redox regulator APEX1 (Homo sapiens), sequence (P27695 whole entry, looked up): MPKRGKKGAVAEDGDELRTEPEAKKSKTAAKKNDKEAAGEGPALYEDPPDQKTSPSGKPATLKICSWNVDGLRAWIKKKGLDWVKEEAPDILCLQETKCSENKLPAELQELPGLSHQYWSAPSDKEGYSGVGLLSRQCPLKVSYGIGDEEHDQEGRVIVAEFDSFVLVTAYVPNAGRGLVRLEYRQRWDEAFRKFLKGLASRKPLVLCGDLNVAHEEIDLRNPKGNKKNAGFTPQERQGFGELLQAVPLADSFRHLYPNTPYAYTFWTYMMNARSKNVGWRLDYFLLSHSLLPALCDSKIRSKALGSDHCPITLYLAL
# How it was run: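 Human APE1 was preincubated with compound for 15 min at room temperature, then 50 nM (final) THF-abasic double-stranded DNA substrate bearing 5'-TAMRA and 3'-BHQ-2 was added. Incision-driven fluorescence rise (ex 525/em 598 nm) was read kinetically.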
# [19] = measured here: cell count channel max response
# [20] = measured here: lipid channel max response
structure (smiles),measurement,setting,value
NC(Cc1ccc(Cl)cc1)C(=O)O (centres undefined),"activity change, negative = inhibition",[1]; at 57.5 µM (top of the series),7.45% (inactive)
same,max response,[1]; [19],16.7%
same,max response,[1]; [20],25.4%
same,outcome,[2],inactive
same,Potency,[3],inactive
same,Potency,[4],inactive
same,Potency,[5],inactive
same,Potency,[6],inactive
same,Potency,[7],inactive
same,Potency,[8],inactive
same,Potency,[9],inactive
O=c1[nH]c(=O)n([C@H]2C[C@H](O)[C@@H](CO)O2)cc1Br,Potency,[10],inactive
same,Potency,[11],inactive
same,outcome,[12],inactive
same,outcome,[13],inactive
same,outcome,[14],inactive
same,Potency,[15],inactive
same,outcome,[16],inactive
same,"activity change, negative = inhibition",[1]; at 57.5 µM (top of the series),-1.72% (inactive) and -8.79% (inactive)
same,max response,[1]; [19],5.46% and -18.7%
same,max response,[1]; [20],1.8% and -25.8%
same,outcome,[2],inactive
same,Potency,[17],inactive
same,Potency,[3],inactive
same,Potency,[4],inactive
same,Potency,[5],inactive
same,Potency,[6],inactive
same,Potency,[7],inactive
same,Potency,[8],inactive
same,Potency,[9],inactive
O=C(CCCN1CCC(O)(c2cccc(C(F)(F)F)c2)CC1)c1ccc(F)cc1,outcome,[13],inactive
same,outcome,[16],inactive
same,Potency,[18],inactive
same,outcome,[2],inactive
same,Potency,[17],inactive
same,Potency,[3],3.55 µM (active)
same,Potency,[4],3.16 µM (active)
same,Potency,[5],3.55 µM (active)
same,Potency,[6],12.6 µM (active)
same,Potency,[7],3.98 µM (active)
same,Potency,[8],2.24 µM (active)
same,Potency,[9],10 µM (active)
C[N+](C)(C)CCCCCCCCCC[N+](C)(C)C,outcome,[13],inactive
same,outcome,[16],inactive
same,"activity change, negative = inhibition",[1]; at 25.7 µM (top of the series),-3.64% (inactive)
same,max response,[1]; [19],-13.2%
same,max response,[1]; [20],-14.8%
same,outcome,[2],inactive
same,Potency,[17],inactive
CC(C)[N+](C)(CCOC(=O)C1c2ccccc2Oc2ccccc21)C(C)C,outcome,[13],inactive
same,outcome,[16],inactive
same,"activity change, negative = inhibition",[1]; at 25.7 µM (top of the series),0.9% (inactive)
same,max response,[1]; [19],-9.66%
same,max response,[1]; [20],-8.2%
same,outcome,[2],inactive
same,Potency,[17],inactive
same,Potency,[3],12.6 µM (active)
same,Potency,[4],10 µM (active)
same,Potency,[5],3.98 µM (active)
same,Potency,[6],11.2 µM (active)
same,Potency,[8],8.91 µM (active)
same,Potency,[9],7.08 µM (active)
CO[C@@]1(NC(=O)CSCC#N)C(=O)N2C(C(=O)O)=C(CSc3nnnn3C)CS[C@@H]21,"activity change, negative = inhibition",[1]; at 57.5 µM (top of the series),0.161% (inactive)
same,max response,[1]; [19],-28.1%
same,max response,[1]; [20],-28.4%
same,Potency,[18],inactive
same,outcome,[2],inactive
same,Potency,[3],inactive
same,Potency,[4],inactive
same,Potency,[5],inactive
same,Potency,[6],inactive
same,Potency,[7],inactive
same,Potency,[9],inactive
Cc1ccc(=O)n(-c2ccccc2)c1,outcome,[13],inactive
same,outcome,[16],inactive
same,"activity change, negative = inhibition",[1]; at 57.5 µM (top of the series),1.81% (inactive)
same,max response,[1]; [19],6.64%
same,max response,[1]; [20],9.28%
same,outcome,[2],inactive
same,Potency,[17],inactive
same,Potency,[3],inactive
same,Potency,[4],inactive
same,Potency,[5],inactive
same,Potency,[6],inactive
same,Potency,[7],inactive
same,Potency,[8],inactive
same,Potency,[9],inactive
C[C@]12CCC(=O)C=C1CC[C@@H]1[C@@H]2C(=O)C[C@@]2(C)[C@H]1CC[C@]2(O)C(=O)CO,outcome,[13],inactive
same,outcome,[16],inactive
same,Potency,[18],inactive
same,outcome,[2],inactive
same,Potency,[17],inactive
same,Potency,[3],inactive
same,Potency,[4],inactive
same,Potency,[5],inactive
same,Potency,[6],inactive
same,Potency,[7],inactive
same,Potency,[9],inactive
CCCN(CCC)CCc1cccc2c1CC(=O)N2,outcome,[13],inactive
same,outcome,[16],inactive
same,"activity change, negative = inhibition",[1]; at 57.5 µM (top of the series),5.49% (inactive)
same,max response,[1]; [19],9.72%
same,max response,[1]; [20],11.6%
same,outcome,[2],inactive
same,Potency,[17],inactive
same,Potency,[3],inactive
same,Potency,[4],inactive
same,Potency,[5],inactive
same,Potency,[6],inactive
same,Potency,[7],inactive
same,Potency,[9],inactive
NC(=O)c1ncn([C@@H]2O[C@H](CO)[C@@H](O)[C@H]2O)c1O,Potency,[18],inactive
same,outcome,[2],inactive
same,Potency,[17],inactive
same,Potency,[3],inactive
same,Potency,[4],inactive
same,Potency,[5],inactive
same,Potency,[6],inactive
same,Potency,[7],inactive
same,Potency,[8],inactive
same,Potency,[9],inactive
CCCCNc1c(C(=O)OCC)c(C)nc2c1cnn2CC,outcome,[13],inactive
same,outcome,[16],inactive
same,Potency,[18],inactive
same,outcome,[2],inactive
same,Potency,[17],inactive
same,Potency,[3],7.94 µM (active)
same,Potency,[4],12.6 µM (active)
same,Potency,[5],12.6 µM (active)
same,Potency,[6],14.1 µM (active)
same,Potency,[8],11.2 µM (active)
same,Potency,[9],12.6 µM (active)
CNC1(C)C2CCC(C2)C1(C)C (centres undefined),"activity change, negative = inhibition",[1]; at 57.5 µM (top of the series),2.62% (inactive)
same,max response,[1]; [19],45.4%
same,max response,[1]; [20],47.5%
same,outcome,[2],inactive
same,Potency,[17],inactive
same,Potency,[3],inactive
same,Potency,[4],12.6 µM (active)
same,Potency,[5],inactive
same,Potency,[6],inactive
same,Potency,[7],inactive
same,Potency,[8],8.91 µM (active)
same,Potency,[9],inactive
